# Compounds with a hit are over-represented: about 4.6% of the library has one in this group of screens.
# TRHR PAM: qHTS for Small Molecule Agonists and Allosteric Enhancers of Human TRH Receptor: Primary Screen for Enhancers; TRHR cells, fluo-8 calcium fluorescence, EC20 TRH enhancement; enhancement, % at 2 µM; 360,000 compounds, 0.66% hits; AID 493056, 2011; in the data active = enhancement above about 30%; note: 0% is about no effect
#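 TRHR-expressing cells loaded with fluo-8 calcium dye were read kinetically (ex 480/em 530) during compound addition, then stimulated with an EC20 of TRH (10 nM final). Enhancement of the Gq-mediated intracellular calcium response was scored.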
# TRHR agonist: qHTS for Small Molecule Agonists and Allosteric Enhancers of Human TRH Receptor: Primary Screen for Agonists. TRHR cells, calcium flux fluo-8, FDSS agonist mode. activation, % at 2 µM. 360,000 compounds, 0.18% hits; note: 0% is about no effect
#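 Read-out: compound-evoked intracellular calcium rise in TRHR cells, fluo-8 dye, kinetic FDSS fluorescence at 1 s/cycle following a 10-cycle baseline. Cells cultured overnight before dye loading (30 min–1.5 h, RT).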
# D1 potentiator: Potentiators of Human D1 Dopamine Receptor: qHTS | D(1A) dopamine receptor (Homo sapiens), P21728 | HEK293 TREx D1 cells, calcium flux, dopamine EC20 potentiation | potentiation, % at 10 µM | 360,000 compounds, 0.036% hits | AID 504651, 2011; in the data active = potentiation above about 30%; note: 0% is about no effect
# Target sequence (P21728 whole entry, looked up): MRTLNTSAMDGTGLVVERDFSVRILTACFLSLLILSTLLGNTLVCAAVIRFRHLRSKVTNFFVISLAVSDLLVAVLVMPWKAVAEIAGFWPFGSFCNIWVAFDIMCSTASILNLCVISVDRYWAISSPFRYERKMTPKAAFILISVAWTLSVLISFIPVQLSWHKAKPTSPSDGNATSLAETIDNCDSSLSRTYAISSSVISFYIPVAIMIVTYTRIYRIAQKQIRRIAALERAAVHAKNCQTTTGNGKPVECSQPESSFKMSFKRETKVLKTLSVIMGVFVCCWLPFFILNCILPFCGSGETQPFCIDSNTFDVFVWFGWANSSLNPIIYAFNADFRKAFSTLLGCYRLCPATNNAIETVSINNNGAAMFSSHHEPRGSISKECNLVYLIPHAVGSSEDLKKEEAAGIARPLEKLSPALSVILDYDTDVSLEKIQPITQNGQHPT
# D1 ag: Allosteric Agonists of the Human D1 Dopamine Receptor: qHTS | D(1A) dopamine receptor (Homo sapiens), P21728 | HEK293 T-REx D1 cells, calcium flux, agonist mode | activation, % at 2 µM | 360,000 compounds, 1% hits; note: 0% is about no effect
#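 Tetracycline-induced HEK293 TREx D1 cells, force-coupled to calcium signalling, were dye-loaded with a no-wash calcium kit. Compound was pin-added after a 10 s baseline. Fluorescence was read kinetically at 1 cycle/s for 180 s, with calcium rises flagged as agonism.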
# D1 antag: Antagonist of Human D 1 Dopamine Receptor: qHTS. 360,000 compounds, 3.2% hits. HEK293 TREx D1 cells, calcium flux, dopamine EC80; stronger effect = lower value. activity change, negative = inhibition, % at 10 µM; in the data active = activity change below about -30%; note: % is set by controls: 0 for no effect and ±100 for the full control effect
#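 Kinetic fluorescence of a calcium dye serves as the read-out. D1-expressing Hek293 Trex cells, induced overnight at 30 C, are exposed to compound for 180 s before an EC80 dopamine addition, then read 180 s further.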
# Starred values were filed as active, the others as inactive; . = no result given; ! = not active in a repeat. Cut-off read from the data, not from the text of the source, unless noted: active = activation above about 30%; inactive = the rest.
SMILES,TRHR PAM,TRHR agonist,D1 potentiator,D1 ag,D1 antag
CSc1nc(SCC(N)=O)c2c3c(sc2n1)CN(C)CC3,-1,1,-2,1,6
CCOC(=O)C1CCN(CC(C)(C)NS(=O)(=O)c2ccc(Cl)cc2)CC1,1,0,-12,2,-31*
Cc1cc(/C=C2\C(=N)N3N=C(c4ccco4)SC3=NC2=O)c(C)n1Cc1ccccc1,-14,6,3,38*,-39*
C/C(=N\NC(=O)COc1cccc2ccccc12)c1cccs1,-2,0,0,8,6
CN(C)c1cccc(C(=O)N/C=C/n2cnc3cc(C(F)(F)F)ccc32)c1,-7,0,5,0,-39*
CCCCCCC1/C(=N\NC(=O)c2ccccc2)CCC1C(=O)OC (stereo unspecified),-1,-1,2,0,-10
CCCCOc1nc(N)nc(-c2ccccc2)n1,2,0,-4,6,5
COc1cccc(N=CC=C2OC(C)(C)C(C)(C)O2)c1,3,0,5,0,-8
COC(=O)c1cc2ccccc2n1Cc1ccc(Cl)nc1,-10,0,5,5,1
O=[N+]([O-])c1ccccc1NCCOc1ccccc1,-7,0,-2,1,-44*
CC1=C(C(=O)OC2CCCCCC2)C(c2cccc(F)c2F)CC(=O)N1 (stereo unspecified),1,-1,-4,4,6
CC(=O)Nc1ccc(NC(=O)c2ccccc2C)cc1,2,0,6,-1,6
CCOC(=O)C(NC(=O)c1cccc(Cl)c1)(OCc1ccc(F)cc1)C(F)(F)F (stereo unspecified),13,-3,-3,13,-35*
NCC/C=C1/c2ccccc2CSc2ccccc21,0,2,-5,21,-5
CSc1ccccc1NC(=O)c1ccccc1,7,0,-7,0,-32*
C=CCOc1ccccc1CNCCc1ccc(S(N)(=O)=O)cc1,5,0,2,9,-10
O=C(Nc1ccc([N+](=O)[O-])cc1)Nc1cnccn1,-3,0,-9,16,-32*
O=C(Cn1cnc2c(nnn2Cc2ccc(F)cc2)c1=O)NCc1ccccc1,9,0,-1,1,0
Cc1ccc2cc(CCNC(=O)c3cccc([N+](=O)[O-])c3)c(=O)[nH]c2c1,-4,0,4,1,-15
O=C(COC(=O)c1cccnc1Nc1ccccc1F)NC1CC1,3,0,-1,3,2
Cc1ccc(CNC(=O)C2CCN(S(=O)(=O)c3cc(-c4noc(C)n4)ccc3C)CC2)cc1,5,0,-5,5,-9
CCOc1ccc2nc(NC(=O)C(NS(=O)(=O)c3cccc4nsnc34)C(C)C)sc2c1 (stereo unspecified),-5,-1,-6,0,-33*
COc1ccc(C(=O)/C=C/c2cn(CC(O)CN3CCN(C)CC3)c3ccccc23)cc1OC (stereo unspecified),-1,13,-5,8,20
Cc1cc(=O)oc2cc(OCCSCCN3CCCCC3)ccc12,-1,0,-4,1,-37*
Cc1ccc(C(=O)NCC(=O)NCC(=O)OCC(=O)c2ccc(F)cc2)cc1,-1,-1,-3,2,-52*
SMILES,TRHR PAM,TRHR agonist,D1 potentiator,D1 ag,D1 antag
Cc1ccc(S(=O)(=O)NCCSc2nnnn2-c2ccccc2)cc1,2,-2,-3,0,-1
Cc1sc(NC(=O)c2ccccc2)c(C(c2ccccn2)N2CCN(CCO)CC2)c1C (stereo unspecified),26,0,-2,108*,-5
COc1ccc(-c2cc(=O)[nH]c(=S)[nH]2)cc1,4,0,-9,2,-19
Cc1cccc(C(=O)N2CCc3cc(CNC(=O)c4ccnn4C)ccc32)c1,2,-1,-3,16,-36*
CC1CN(C(=S)Nc2ccc(F)cc2F)CC(C)O1 (stereo unspecified),-5,0,5,0,2
COc1ccccc1NC(=O)Cn1nnc(-c2ccccc2NS(=O)(=O)c2ccccc2)n1,0,0,2,4,-15
CCNC(=S)NNC(=O)c1cc(-c2cccc(OC)c2)nc2ccccc12,-9,-1,-3,2,-2
COc1ccc(N2C(=O)C3CCCN3C2c2ccc(Cl)cc2)cc1 (stereo unspecified),8,0,-4,1,0
CCOc1ccc(NC(=O)C2CCCN2C(=O)Oc2ccccc2)cc1 (stereo unspecified),9,0,-5,1,9
CCN(CC)C(=O)c1sc2c(c1C)c(=O)n(Cc1ccccc1)c(=O)n2CC(=O)Nc1ccc(OC)cc1,-9,6,1,6,-35*
O=C(NCc1ccncc1)C(F)(F)C(F)(F)C(=O)NCc1ccncc1,-1,1,-7,6,-43*
Cc1cc(NC(=O)CCc2ccc(C)o2)no1,0,0,-9,1,-42*
CC(Oc1ccc(Cl)cc1Cl)c1nc(-c2ccc(NC(=O)c3ccccn3)cc2)no1 (stereo unspecified),2,1,2,0,-9
N#Cc1ccc(/C=C/C(=O)c2ccco2)cc1,-4,0,-8,5,-4
COc1ccc(-c2nc(NC(=O)Cn3cnnn3)sc2C)cc1,-9,1,-7,1,-9
COc1ccc(-n2ncc3c(N(C)C4CCCCC4)ncnc32)cc1,-14,1,1,4,-17
Cc1ccc(NC(=O)C2CCN(S(=O)(=O)c3c(C)noc3C)CC2)cc1,0,-1,-3,2,2
Cc1ccc(NC(=O)CN(C)CC(=O)Nc2ccc(F)c(Cl)c2)cc1,2,0,3,2,-55*
O=C(Cc1ccccc1[N+](=O)[O-])OCC(=O)c1c[nH]c2ccccc12,1,0,-5,2,-38*
CC(Sc1ncnc2ccccc12)C(=O)Nc1ccc2c(c1)OCO2 (stereo unspecified),29,0,-13,7,-33*
Cc1ccc(Cl)c(OCCN2CCc3ccccc3C2)c1,-4,0,-22,0,-40*
COC1=CC(=Cc2c(N)n3nc(CC(=O)N4CCCCC4)sc3nc2=O)C=C(OC)C1=O,22,138*,1,62*,9

# From PubChem BioAssay
